# Source: the supplement of paper PMC11018630
# Counter-ions that a name gives are not always drawn. ± gives the standard deviation of the averaged measurements. In all, about 1,100 compounds were measured (“day of extracellular matrix detachment from plate”: median about 16, lowest 2% from about 10 on). Many of the other results were omitted from the sample, so the lowest values are more common in it than they were.
# Tested on: RDEB dermal fibroblasts EB71
# Experiment: day of extracellular matrix detachment from plate (days); higher = delayed detachment (less fibrotic matrix)
# Conditions: compound concentration: 10 uM
row,SMILES,day of extracellular matrix detachment from plate
1,O=C1CC[C@@]2(O)[C@H]3Cc4ccc(O)c5c4[C@@]2(CCN3CC2CC2)[C@H]1O5 [Naltrexone HCl],10 ± 1.7
2,Cc1cccc([C@H](C)c2c[nH]cn2)c1C [Dexmedetomidine],18
3,Cc1cccc([C@H](C)c2c[nH]cn2)c1C [Dexmedetomidine HCl (Precedex)],10 ± 1.7
4,O=C(O[C@H]1C[N+]2(CCCOc3ccccc3)CCC1CC2)C(O)(c1cccs1)c1cccs1 [Aclidinium Bromide],16.7 ± 2.3
5,C=C1CC[C@@]2(O)[C@H]3Cc4ccc(O)c5c4[C@@]2(CCN3CC2CC2)[C@H]1O5 [Nalmefene HCl],13
6,Cc1ccc(-c2nc3ccc(C)cn3c2CC(=O)N(C)C)cc1 [Zolpidem],17.7 ± 1.1
7,Cc1cccc(C(C)c2c[nH]cn2)c1C (stereo unspecified) [Medetomidine HCl],17 ± 5.2
8,O=C(O[C@H]1C[C@H]2CC[C@@H](C1)[N+]21CCCC1)C(O)(c1ccccc1)c1ccccc1 [Trospium chloride],12
9,C=CCN1CC[C@]23c4c5ccc(O)c4O[C@H]2C(=O)CC[C@@]3(O)[C@H]1C5 [Naloxone HCl],17.7 ± 3.5
10,Cc1cccc(Cc2c[nH]cn2)c1C [Detomidine HCl],14.7 ± 7.4
11,N[C@@H]1C[C@H]1c1ccccc1 [Tranylcypromine (2-PCPA) HCl],13
